# This is one part of the list. Results filed as inconclusive are left out. Active and inactive are the calls of the source. Calls follow the shape of the dose curve; as a rule, active = well fitted inhibition curve with a large enough effect; inconclusive = small, poorly fitted or top-dose-only effect; inactive = flat fitted curve, though single readings scatter.
# Biological target: Alanine aminotransferase 2 (Homo sapiens) (UniProt Q8TD30)
# Assay: Confirmatory qHTS assay for inhibitors of Glutamate pyruvate transaminase 2 (GPT2)
# Conditions: GPT2 enzyme, coupled Amplex Red pyruvate fluorescence
# Protocol: Assay Provider: Zhenghe John Wang Ph.D. Case Western Reserve University, Cleveland OH Glutamate pyruvate transaminase 2 (GPT2) catalyzes the reversible transamination of glutamate and pyruvate to provide a-ketoglutarate and alanine. We have optimized an assay for GPT2 enzymatic activity that couples pyruvate formation to detection of fluorescence using an established pyruvate oxidase/horseradish peroxidase / Amplex Red system. Screening conditions were 250uM a-KG, 2mM L-alanine, and 0.006 ng/uL GPT2 in 4 uL of solution; 2 uL of Amplex reaction mix (outlined below) were added so that final concentrations of Amplex reagents in 6 uL were 0.2mM ThPP, 0.2U/mL PO, 1 U/mL HRP, and 15 uM Amplex.
# NOTE: The volume of GPT2 in the system depended on the activity of it. The activity could be different in every batch. Batch testing the GPT2 activity was done prior to the assay. Full plate assay with automation as the following protocol: 1. Dispense 2ul of GPT2 enzyme (0.012 ng/ul) into columns 3-48, 2ul of GPT2 buffer (ddH2O with 110mM KCl, 10mM NaCl, 2mM MgCl2, 20mM HEPEs, 0.01% tween-20, 0.1% BSA, 5mM DTT ) into columns 1-2 as a positive control. 2. […] Read at Tecan: Excitation filter 560(10) nm, Emission filter 590 (10) nm Reagents preparation: 1. […]
# Sequence of Alanine aminotransferase 2 (Homo sapiens) (Q8TD30 whole entry, looked up): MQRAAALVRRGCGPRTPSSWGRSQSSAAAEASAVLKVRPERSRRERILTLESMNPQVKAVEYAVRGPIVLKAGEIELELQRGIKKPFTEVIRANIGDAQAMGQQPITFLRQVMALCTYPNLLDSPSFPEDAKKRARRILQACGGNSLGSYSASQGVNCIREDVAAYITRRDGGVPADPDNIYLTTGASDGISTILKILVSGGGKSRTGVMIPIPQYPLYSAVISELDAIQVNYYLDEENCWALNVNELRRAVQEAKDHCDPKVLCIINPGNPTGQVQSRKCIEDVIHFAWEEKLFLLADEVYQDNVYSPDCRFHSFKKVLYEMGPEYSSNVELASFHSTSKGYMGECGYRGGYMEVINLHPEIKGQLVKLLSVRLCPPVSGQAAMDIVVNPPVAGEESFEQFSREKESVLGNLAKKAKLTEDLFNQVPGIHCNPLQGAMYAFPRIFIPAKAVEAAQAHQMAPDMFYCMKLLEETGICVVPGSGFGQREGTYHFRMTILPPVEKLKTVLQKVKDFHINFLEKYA
row,Structure (SMILES),Potency
1,CNC(=O)c1ccccc1Nc1nc(Nc2ccc(N3CCOCC3)cc2OC)ncc1Cl,1.72 µM (active)
2,CN1CCOc2c(C(=O)NCCN3CCNC3=O)cc(Nc3cccnc3)cc21,4.98 µM (active)
